Test results from ChEMBL document CHEMBL2218924, “A broad activity screen in support of a chemogenomic map for kinase signalling research and drug discovery” (Biochem J, 2013).

How the values were obtained:
[1] = molecular target: T1, Ephrin type-A receptor 3 (Homo sapiens) (UniProt P29320); settings: at 10 µM
T1 sequence (whole entry): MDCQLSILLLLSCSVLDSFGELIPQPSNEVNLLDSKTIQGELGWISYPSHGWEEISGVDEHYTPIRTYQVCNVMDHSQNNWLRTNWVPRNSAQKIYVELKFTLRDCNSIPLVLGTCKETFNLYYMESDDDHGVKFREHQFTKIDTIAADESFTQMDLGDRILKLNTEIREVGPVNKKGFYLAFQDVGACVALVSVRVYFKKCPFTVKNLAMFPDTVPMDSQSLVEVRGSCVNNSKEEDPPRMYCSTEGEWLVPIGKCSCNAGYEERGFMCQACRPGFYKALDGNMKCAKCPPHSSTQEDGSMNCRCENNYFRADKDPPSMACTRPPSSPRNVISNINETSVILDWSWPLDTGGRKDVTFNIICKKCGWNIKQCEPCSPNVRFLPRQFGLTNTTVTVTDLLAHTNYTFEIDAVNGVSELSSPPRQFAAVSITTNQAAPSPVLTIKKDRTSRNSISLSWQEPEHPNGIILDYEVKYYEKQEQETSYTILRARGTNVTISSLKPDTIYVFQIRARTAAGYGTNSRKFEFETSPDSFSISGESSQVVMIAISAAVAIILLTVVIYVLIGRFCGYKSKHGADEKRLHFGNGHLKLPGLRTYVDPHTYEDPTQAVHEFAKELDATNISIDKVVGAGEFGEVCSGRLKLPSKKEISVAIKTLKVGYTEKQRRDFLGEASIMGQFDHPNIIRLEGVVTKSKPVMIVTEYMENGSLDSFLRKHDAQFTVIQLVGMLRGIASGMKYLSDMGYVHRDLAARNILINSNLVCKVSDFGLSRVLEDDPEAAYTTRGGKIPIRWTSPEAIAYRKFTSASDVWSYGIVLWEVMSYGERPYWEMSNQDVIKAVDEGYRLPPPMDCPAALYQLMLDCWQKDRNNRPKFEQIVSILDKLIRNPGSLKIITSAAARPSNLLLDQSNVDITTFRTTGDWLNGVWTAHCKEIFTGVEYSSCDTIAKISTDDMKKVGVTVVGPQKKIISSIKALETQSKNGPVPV

[2] = molecular target: Ephrin type-A receptor 4 (Homo sapiens) (UniProt P54764); settings: at 1 µM
Sequence of Ephrin type-A receptor 4 (Homo sapiens) (P54764 whole entry): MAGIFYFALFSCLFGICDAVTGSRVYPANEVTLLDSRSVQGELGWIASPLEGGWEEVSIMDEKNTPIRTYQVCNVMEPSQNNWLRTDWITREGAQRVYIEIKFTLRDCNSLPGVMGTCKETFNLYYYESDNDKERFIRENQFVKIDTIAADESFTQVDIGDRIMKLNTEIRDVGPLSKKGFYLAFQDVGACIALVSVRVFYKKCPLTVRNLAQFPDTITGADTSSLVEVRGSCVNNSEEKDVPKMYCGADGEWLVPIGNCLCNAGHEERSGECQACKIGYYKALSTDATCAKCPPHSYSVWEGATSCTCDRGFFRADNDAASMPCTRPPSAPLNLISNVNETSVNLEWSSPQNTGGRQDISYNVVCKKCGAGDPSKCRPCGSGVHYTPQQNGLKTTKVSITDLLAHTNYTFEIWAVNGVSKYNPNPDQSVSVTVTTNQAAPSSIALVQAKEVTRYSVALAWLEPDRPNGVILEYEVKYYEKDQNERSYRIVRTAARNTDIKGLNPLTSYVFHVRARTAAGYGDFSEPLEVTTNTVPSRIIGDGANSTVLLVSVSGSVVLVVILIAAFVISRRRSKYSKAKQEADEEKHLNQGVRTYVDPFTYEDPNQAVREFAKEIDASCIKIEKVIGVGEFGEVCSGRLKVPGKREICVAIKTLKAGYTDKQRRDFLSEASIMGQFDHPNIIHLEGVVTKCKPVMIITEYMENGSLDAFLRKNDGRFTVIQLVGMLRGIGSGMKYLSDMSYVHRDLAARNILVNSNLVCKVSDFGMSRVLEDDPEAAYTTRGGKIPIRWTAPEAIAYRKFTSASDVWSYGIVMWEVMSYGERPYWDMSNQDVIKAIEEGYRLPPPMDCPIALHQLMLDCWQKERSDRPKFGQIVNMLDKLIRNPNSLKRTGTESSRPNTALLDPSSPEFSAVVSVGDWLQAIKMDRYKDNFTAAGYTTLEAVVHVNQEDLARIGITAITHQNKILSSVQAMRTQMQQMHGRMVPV

[3] = molecular target: Ephrin type-A receptor 4 (Homo sapiens) (UniProt P54764); settings: at 10 µM
[4] = molecular target: Ephrin type-A receptor 5 (Homo sapiens) (UniProt P54756); settings: at 1 µM
Sequence of Ephrin type-A receptor 5 (Homo sapiens) (P54756 whole entry): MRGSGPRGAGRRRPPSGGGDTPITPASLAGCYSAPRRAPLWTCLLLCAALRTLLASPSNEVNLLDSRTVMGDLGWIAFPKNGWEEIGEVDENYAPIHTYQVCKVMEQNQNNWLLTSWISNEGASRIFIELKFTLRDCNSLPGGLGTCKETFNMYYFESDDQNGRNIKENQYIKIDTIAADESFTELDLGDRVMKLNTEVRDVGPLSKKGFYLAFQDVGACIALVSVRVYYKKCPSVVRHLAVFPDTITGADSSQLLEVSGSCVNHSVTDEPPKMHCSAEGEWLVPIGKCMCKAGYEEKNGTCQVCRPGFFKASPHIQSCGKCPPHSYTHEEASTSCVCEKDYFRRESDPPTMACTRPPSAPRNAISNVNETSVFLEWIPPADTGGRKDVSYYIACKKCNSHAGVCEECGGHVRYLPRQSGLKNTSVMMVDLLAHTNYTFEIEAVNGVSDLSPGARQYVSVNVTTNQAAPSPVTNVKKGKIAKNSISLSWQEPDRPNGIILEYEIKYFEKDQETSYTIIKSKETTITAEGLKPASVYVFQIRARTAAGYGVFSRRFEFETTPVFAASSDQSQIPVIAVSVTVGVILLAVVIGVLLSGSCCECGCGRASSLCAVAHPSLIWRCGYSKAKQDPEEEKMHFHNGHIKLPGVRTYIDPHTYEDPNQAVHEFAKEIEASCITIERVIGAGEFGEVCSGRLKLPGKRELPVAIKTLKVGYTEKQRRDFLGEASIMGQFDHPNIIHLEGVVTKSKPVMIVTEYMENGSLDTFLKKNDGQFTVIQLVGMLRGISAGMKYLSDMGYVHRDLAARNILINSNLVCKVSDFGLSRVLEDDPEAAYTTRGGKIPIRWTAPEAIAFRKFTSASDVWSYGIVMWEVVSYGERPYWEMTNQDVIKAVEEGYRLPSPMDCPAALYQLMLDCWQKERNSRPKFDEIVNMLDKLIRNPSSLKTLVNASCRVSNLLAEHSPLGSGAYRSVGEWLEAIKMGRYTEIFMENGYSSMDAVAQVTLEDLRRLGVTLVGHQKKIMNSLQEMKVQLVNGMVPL

[5] = molecular target: Ephrin type-A receptor 5 (Homo sapiens) (UniProt P54756); settings: at 10 µM
[6] = molecular target: Ephrin type-A receptor 7 (Homo sapiens) (UniProt Q15375); settings: at 1 µM
Sequence of Ephrin type-A receptor 7 (Homo sapiens) (Q15375 28-998 limits assumed): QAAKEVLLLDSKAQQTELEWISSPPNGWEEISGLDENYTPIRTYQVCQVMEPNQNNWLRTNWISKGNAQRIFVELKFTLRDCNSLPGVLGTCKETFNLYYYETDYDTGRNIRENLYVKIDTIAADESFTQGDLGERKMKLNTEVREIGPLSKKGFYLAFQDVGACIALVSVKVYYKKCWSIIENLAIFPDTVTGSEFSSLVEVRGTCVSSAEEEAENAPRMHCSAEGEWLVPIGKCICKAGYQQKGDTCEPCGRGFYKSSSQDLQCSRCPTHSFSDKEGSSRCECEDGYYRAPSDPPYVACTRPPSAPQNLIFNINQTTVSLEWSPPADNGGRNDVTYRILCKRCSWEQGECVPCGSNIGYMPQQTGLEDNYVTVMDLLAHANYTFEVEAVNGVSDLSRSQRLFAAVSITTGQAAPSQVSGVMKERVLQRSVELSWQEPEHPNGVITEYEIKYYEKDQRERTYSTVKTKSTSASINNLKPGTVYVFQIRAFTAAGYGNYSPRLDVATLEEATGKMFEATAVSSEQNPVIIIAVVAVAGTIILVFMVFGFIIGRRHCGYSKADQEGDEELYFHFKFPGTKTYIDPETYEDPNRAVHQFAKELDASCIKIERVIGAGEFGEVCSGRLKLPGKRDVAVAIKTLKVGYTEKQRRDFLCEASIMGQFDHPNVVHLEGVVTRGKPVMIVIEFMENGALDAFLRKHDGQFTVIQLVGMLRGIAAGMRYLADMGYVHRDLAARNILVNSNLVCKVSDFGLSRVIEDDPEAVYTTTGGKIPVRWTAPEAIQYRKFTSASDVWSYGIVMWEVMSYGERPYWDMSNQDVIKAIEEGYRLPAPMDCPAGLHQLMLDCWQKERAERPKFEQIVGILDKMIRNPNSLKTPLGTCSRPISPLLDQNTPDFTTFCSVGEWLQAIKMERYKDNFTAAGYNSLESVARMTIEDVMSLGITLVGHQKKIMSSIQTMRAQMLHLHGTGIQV

[7] = molecular target: Ephrin type-A receptor 7 (Homo sapiens) (UniProt Q15375); settings: at 10 µM
[8] = molecular target: T2, Ephrin type-A receptor 8 (Homo sapiens) (UniProt P29322); settings: at 1 µM
T2 sequence (whole entry): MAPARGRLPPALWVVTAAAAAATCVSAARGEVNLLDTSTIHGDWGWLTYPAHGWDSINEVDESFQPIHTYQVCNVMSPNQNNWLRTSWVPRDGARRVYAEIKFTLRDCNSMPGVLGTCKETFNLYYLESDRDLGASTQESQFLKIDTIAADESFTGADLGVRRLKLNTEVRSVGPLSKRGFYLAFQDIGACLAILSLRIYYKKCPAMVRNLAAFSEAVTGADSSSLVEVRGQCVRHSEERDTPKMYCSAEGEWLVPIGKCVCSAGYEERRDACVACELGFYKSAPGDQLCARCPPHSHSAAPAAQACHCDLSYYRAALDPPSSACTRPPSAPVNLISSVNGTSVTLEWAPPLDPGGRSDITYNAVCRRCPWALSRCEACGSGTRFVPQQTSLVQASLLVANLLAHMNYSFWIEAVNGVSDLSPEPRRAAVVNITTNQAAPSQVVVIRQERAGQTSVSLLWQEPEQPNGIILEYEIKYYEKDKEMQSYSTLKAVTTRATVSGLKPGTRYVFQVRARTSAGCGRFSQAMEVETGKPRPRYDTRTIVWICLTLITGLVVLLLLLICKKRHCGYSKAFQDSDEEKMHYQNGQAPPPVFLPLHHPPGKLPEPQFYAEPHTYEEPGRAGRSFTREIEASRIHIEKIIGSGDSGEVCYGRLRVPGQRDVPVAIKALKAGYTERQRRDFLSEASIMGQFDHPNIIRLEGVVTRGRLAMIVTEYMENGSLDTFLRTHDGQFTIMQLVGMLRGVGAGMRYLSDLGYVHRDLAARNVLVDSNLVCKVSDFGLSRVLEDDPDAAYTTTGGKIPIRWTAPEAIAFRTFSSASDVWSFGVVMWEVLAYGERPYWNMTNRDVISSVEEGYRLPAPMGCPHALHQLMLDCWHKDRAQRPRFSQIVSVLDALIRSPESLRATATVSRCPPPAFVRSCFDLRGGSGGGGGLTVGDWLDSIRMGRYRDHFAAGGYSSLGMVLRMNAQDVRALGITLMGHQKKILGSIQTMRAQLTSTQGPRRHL

[9] = molecular target: T2, Ephrin type-A receptor 8 (Homo sapiens); settings: at 10 µM
[10] = molecular target: T3, Ephrin type-B receptor 1 (Homo sapiens) (UniProt P54762); settings: at 1 µM
T3 sequence (whole entry): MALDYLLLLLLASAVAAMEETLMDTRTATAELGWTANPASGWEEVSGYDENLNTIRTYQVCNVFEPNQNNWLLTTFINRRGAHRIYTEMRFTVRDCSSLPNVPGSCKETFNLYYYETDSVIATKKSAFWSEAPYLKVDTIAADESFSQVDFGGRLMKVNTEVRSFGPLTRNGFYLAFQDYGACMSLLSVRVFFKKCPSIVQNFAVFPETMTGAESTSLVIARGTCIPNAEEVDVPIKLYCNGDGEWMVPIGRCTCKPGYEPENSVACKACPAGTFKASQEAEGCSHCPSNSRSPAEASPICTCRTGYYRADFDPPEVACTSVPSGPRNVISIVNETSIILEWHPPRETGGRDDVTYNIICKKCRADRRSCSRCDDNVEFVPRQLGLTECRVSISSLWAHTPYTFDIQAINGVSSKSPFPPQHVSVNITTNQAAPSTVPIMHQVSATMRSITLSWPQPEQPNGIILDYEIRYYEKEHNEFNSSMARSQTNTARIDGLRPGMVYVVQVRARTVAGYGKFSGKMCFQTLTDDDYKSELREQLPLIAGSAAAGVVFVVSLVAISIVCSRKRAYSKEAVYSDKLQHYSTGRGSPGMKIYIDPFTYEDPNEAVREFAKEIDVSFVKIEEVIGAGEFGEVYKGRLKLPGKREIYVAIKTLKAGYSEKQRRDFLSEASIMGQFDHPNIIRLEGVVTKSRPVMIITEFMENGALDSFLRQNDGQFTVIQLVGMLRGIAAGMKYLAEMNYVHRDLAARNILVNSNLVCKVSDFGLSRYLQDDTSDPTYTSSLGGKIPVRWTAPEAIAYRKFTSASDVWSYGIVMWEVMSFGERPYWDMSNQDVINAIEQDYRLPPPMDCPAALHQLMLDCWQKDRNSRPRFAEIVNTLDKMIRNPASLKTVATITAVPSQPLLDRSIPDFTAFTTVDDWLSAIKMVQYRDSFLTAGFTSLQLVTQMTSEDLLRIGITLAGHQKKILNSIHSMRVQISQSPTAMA

| SMILES | residual activity [1] [%] | residual activity [2] [%] | residual activity [3] [%] | residual activity [4] [%] | residual activity [5] [%] | residual activity [6] [%] | residual activity [7] [%] | residual activity [8] [%] | residual activity [9] [%] | residual activity [10] [%] |
| --- | --- | --- | --- | --- | --- | --- | --- | --- | --- | --- |
| CC(C)n1cnc2c(NCc3ccccc3)nc(NCCCO)nc21 | 101 | 109 | 104 | 96 | 84 | 84 | 78 | 97 | 94 | 93 |
| COc1cc2ncnc(Nc3ccc(Oc4ccccc4)cc3)c2cc1OC | 106 | 107 | 103 | 130 | 89 | 102 | 84 | 91 | 65 | 110 |
| O=C(Nc1cccc(Nc2nccc(Nc3cccc(C(F)(F)F)c3)n2)c1)C1CC1 | 47 | 102 | 92 | 99 | 80 | 81 | 43 | 97 | 67 | 62 |
| CNc1cc2c(Nc3cccc(Br)c3)ncnc2cn1 | 78 | 105 | 95 | 103 | 92 | 90 | 54 | 98 | 69 | 93 |
| CCC(=O)Nc1ccc2ncnc(Nc3cccc(Br)c3)c2c1 | 82 | 106 | 92 | 101 | 99 | 92 | 76 | 97 | 88 | 97 |
| O=c1cc(-c2cccc3c2Sc2ccccc2S3)oc(N2CCOCC2)c1 | 94 | 106 | 104 | 113 | 88 | 97 | 98 | 108 | 111 | 97 |
| Nc1ccc2ncnc(NCCc3ccc(Oc4ccccc4)cc3)c2c1 | 92 | 125 | 104 | 110 | 113 | 112 | 100 | 104 | 99 | 114 |
| COc1cccc(-c2cc(=O)c3ccccc3o2)c1N | 108 | 109 | 108 | 118 | 96 | 98 | 97 | 105 | 104 | 118 |
| COc1cc2ncnc(Nc3ccc(NC(=O)c4ccccc4)cc3)c2cc1OC | 102 | 109 | 102 | 104 | 97 | 92 | 66 | 103 | 103 | 97 |
| COc1cc2ncnc(N3CCN(C(=O)Nc4ccc(Oc5ccccc5)cc4)CC3)c2cc1OC | 112 | 99 | 101 | 117 | 124 | 95 | 93 | 87 | 99 | 96 |
| CC#CC(=O)Nc1cc2c(Nc3ccc(F)c(Cl)c3)ncnc2cn1 | 92 | 118 | 91 | 102 | 97 | 96 | 91 | 104 | 93 | 96 |
| N#C/C(=C(\N)Sc1ccc(N)cc1)c1ccccc1C(F)(F)F | 99 | 116 | 112 | 98 | 95 | 99 | 89 | 85 | 87 | 110 |
| O=C1NC(=O)/C(=C\c2ccc3nccnc3c2)S1 | 87 | 108 | 106 | 132 | 101 | 97 | 94 | 88 | 94 | 115 |
| Nc1nc(Nc2ccc(S(N)(=O)=O)cc2)nn1C(=S)Nc1c(F)cccc1F | 23 | 97 | 86 | 59 | 11 | 3 | -2 | 76 | 24 | 1 |
| O=c1c2ccccc2[nH]c(=S)n1CCN1CCC(=C(c2ccc(F)cc2)c2ccc(F)cc2)CC1 | 96 | 112 | 100 | 110 | 92 | 106 | 92 | 115 | 111 | 90 |
| Cc1ccc(NC2=CC(=O)c3sc(C)nc3C2=O)cc1 | 97 | 101 | 112 | 110 | 100 | 90 | 83 | 89 | 96 | 81 |
| Oc1n[nH]c2nnc(-c3c(-c4ccccc4)nn4ccccc34)cc12 | 90 | 96 | 103 | 113 | 95 | 94 | 88 | 86 | 89 | 97 |
| CN(C)c1ccc(/C=C2\C(=O)Nc3ccccc32)cc1 | 100 | 115 | 109 | 108 | 112 | 104 | 89 | 102 | 98 | 100 |
| Ic1cccc(CSc2nnc(-c3ccncc3)o2)c1 | 83 | 104 | 103 | 106 | 99 | 88 | 81 | 89 | 87 | 95 |
| CCOc1cc2ncnc(Nc3cccc(Br)c3)c2cc1OCC | 22 | 86 | 31 | 50 | 9 | 48 | 7 | 54 | 20 | 48 |
